Results from PubChem BioAssay (NCATS).
“And” between values parts separate entries of the source, which are not always exact repeats. Identical values can stand only once. Inconclusive results are not listed. The source made the active and inactive calls. Unless noted, calls come from the whole dose curve; as a rule, active = well fitted inhibition curve with a large enough effect; inconclusive = small, poorly fitted or top-dose-only effect; inactive = flat fitted curve, though single readings scatter.

Key:
[1] = Drug repurposing screens with cells derived from glioblastoma tumor samples (AID 1345199); settings: GBM patient neurospheres viability, ATP luminescence, 48 h; note: nearly all actives have a fitted effect of over 40% in size; note: potency is the fitted concentration of half-maximal effect; for activity, negative = cell killing: % is set by controls: 0 for no effect and ±100 for the full control effect
Procedure, shortened: (§1)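 Four patient lines of CD133+ GBM neurospheres were screened at several concentrations; hits were retested in those lines plus three slower-growing GBM lines, using 48-hour treatment and ATP-based viability.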

[2] = test system: astro; experiment: as above; settings: viability, ATP luminescence, 48 h; series mostly up to 45.9 µM
Procedure, shortened: as §1

[3] = molecular target: Nuclear receptor subfamily 1 group I member 2 (Rattus norvegicus) (UniProt Q9R1A7); experiment: qHTS assay for small molecule activators of the rat pregnane X receptor (rPXR) signaling pathway (AID 651751; call rule not given here; note: 0% is about no effect); settings: rPXR reporter cells, luciferase (One-Glo), 24 h
[4] = qHTS assay for small molecule activators of the human pregnane X receptor (PXR) signaling pathway (AID 720659; call rule not given here; note: 0% is about no effect); settings: DPX-2 HepG2 CYP3A4-luciferase, 24 h; series mostly up to 92.3 µM
[5] = at 45.9 µM (top of the series), tumour line B
[6] = at 45.9 µM (top of the series), tumour line D
[7] = at 46 µM (top of the series), tumour line A
[8] = at 46.1 µM (top of the series), tumour line C
[9] = at 20 µM (top of the series), tumour line C
[10] = at 21.2 µM (top of the series), tumour line B
[11] = at 21.2 µM (top of the series), tumour line D
[12] = at 21.3 µM (top of the series), tumour line A

Nuclear receptor subfamily 1 group I member 2 (Rattus norvegicus), sequence (Q9R1A7 whole entry, looked up): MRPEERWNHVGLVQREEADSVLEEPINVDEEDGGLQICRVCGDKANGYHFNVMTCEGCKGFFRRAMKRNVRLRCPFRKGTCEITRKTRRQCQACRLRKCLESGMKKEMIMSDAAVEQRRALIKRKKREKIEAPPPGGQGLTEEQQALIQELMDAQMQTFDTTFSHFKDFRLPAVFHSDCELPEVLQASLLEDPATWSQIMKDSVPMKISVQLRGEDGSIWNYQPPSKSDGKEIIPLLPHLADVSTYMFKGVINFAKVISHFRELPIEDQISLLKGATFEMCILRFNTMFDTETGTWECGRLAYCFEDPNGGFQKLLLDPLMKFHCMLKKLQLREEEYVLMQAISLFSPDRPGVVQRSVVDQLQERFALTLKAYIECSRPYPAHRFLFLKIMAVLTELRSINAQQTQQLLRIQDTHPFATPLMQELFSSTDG

CNc1ccc(C(=O)CC(O)CCC(C)C2OC(=O)CC(O)CC(=O)CC(O)CC(O)CC(O)CC(O)CC3(O)CC(O)C(C(=O)OC)C(CC(O[C@@H]4O[C@H](C)[C@@H](O)[C@H](N)[C@@H]4O)/C=C/C=C/C=C/C=C/C=C/C=C/C=C/C2C)O3)cc1 (stereo not given in full)
inactive: activity, negative = cell killing [1, 5] -16.2% | activity, negative = cell killing [1, 6] 9.06% | activity, negative = cell killing [1, 7] -20.9% | activity, negative = cell killing [1, 8] -13.4% | Potency [2]

O=CC=O
inactive: activity, negative = cell killing [1, 5] 0.224% | activity, negative = cell killing [1, 6] -5.05% | activity, negative = cell killing [1, 7] -22.3% | activity, negative = cell killing [1, 8] 29.7% | Potency [2] | max response [3] -6.34% | outcome [4]

O=c1[nH]c(=O)n(Cl)c(=O)n1Cl
inactive: activity, negative = cell killing [1, 5] -3.23% | activity, negative = cell killing [1, 6] -0.766% | activity, negative = cell killing [1, 7] -8.9% | activity, negative = cell killing [1, 8] 7.98% | Potency [2] | max response [3] -4.63% | outcome [4]

CCCC(=O)OC(C(Cl)(Cl)Cl)P(=O)(OC)OC (stereo not given)
inactive: activity, negative = cell killing [1, 5] -9.86% | activity, negative = cell killing [1, 6] -6.58% | activity, negative = cell killing [1, 7] -3.23% | activity, negative = cell killing [1, 8] 7.15% | Potency [2]

O[C@H]1[C@H]2[C@H](O)CCCN2C[C@H]1O
inactive: activity, negative = cell killing [1, 5] 0.771% | activity, negative = cell killing [1, 6] -7.2% | activity, negative = cell killing [1, 7] -40.5% | activity, negative = cell killing [1, 8] -19.9% | Potency [2]

Clc1ccccc1Cl
inactive: activity, negative = cell killing [1, 5] -2.22% | activity, negative = cell killing [1, 6] -8.63% | activity, negative = cell killing [1, 7] -3.16% | activity, negative = cell killing [1, 8] -0.0025% | Potency [2] | max response [3] 6.34% | outcome [4]

OC[C@@H](O)[C@H]1O[C@@H]2O[C@@H](C(Cl)(Cl)Cl)O[C@@H]2[C@H]1O
inactive: activity, negative = cell killing [1, 5] -12.9% | activity, negative = cell killing [1, 6] -1.55% | activity, negative = cell killing [1, 7] -29.4% | activity, negative = cell killing [1, 8] 7.8% | Potency [2]

CCCCCl
inactive: activity, negative = cell killing [1, 5] -5.4% | activity, negative = cell killing [1, 6] -17.7% | activity, negative = cell killing [1, 7] -20.4% | activity, negative = cell killing [1, 8] 7.44% | Potency [2] | max response [3] -2.58% | outcome [4]

O=c1ccc2cc(O[C@@H]3O[C@H](CO)[C@@H](O)[C@H](O)[C@H]3O)c(O)cc2o1
inactive: activity, negative = cell killing [1, 9] -2.02% | activity, negative = cell killing [1, 10] -12.8% | activity, negative = cell killing [1, 11] -17.9% | activity, negative = cell killing [1, 12] -15.8% | Potency [2]

C[C@H]1CC[C@]2(NC1)O[C@H]1C[C@H]3[C@@H]4CC[C@H]5C[C@@H](O)CC[C@]5(C)[C@H]4CC[C@]3(C)[C@H]1[C@@H]2C
active: Potency ([1]; tumour line A) 8.91 µM
inactive: activity, negative = cell killing [1, 5] -14.5% | activity, negative = cell killing [1, 6] -28.2% | activity, negative = cell killing [1, 8] -9.91% | Potency [2]

CCCC(C)(COC(N)=O)COC(=O)NC1CC1 (stereo not given)
inactive: activity, negative = cell killing [1, 5] -5.97% | activity, negative = cell killing [1, 6] -18% | activity, negative = cell killing [1, 7] -25.6% | activity, negative = cell killing [1, 8] -16.6% | Potency [2]

Oc1cc(Cl)c(Cl)cc1Cl
inactive: activity, negative = cell killing [1, 5] -12.6% | activity, negative = cell killing [1, 6] -21.4% | activity, negative = cell killing [1, 7] -39.7% | activity, negative = cell killing [1, 8] -1.02% | Potency [2] | max response [3] 6.93% and 2.63% | outcome [4]

CCC1(c2ccccc2)C(=O)NC(=O)NC1=O
inactive: activity, negative = cell killing [1, 5] -10.3% | activity, negative = cell killing [1, 6] 2.64% | activity, negative = cell killing [1, 7] -5.16% | activity, negative = cell killing [1, 8] 3.61% | Potency [2]

ClCC1CO1 (stereo not given)
inactive: activity, negative = cell killing [1, 5] -15% | activity, negative = cell killing [1, 6] -9.19% | activity, negative = cell killing [1, 7] -27.8% | activity, negative = cell killing [1, 8] -16.2% | Potency [2] | max response [3] 1.11% | outcome [4]

CCNCC(O)c1cccc(O)c1 (stereo not given)
inactive: activity, negative = cell killing [1, 9] 5.83% | activity, negative = cell killing [1, 10] -15.1% | activity, negative = cell killing [1, 11] -23% | activity, negative = cell killing [1, 12] -30.1% | Potency [2]

CC[C@H]1[C@@H]2C[C@H]3[C@@H]4N(C)c5ccccc5[C@]45C[C@@H](C2[C@H]5O)N3[C@@H]1O (stereo not given in full)
inactive: activity, negative = cell killing [1, 9] 5.4% | activity, negative = cell killing [1, 10] 2.75% | activity, negative = cell killing [1, 11] 6.31%

Clc1ccc(C(Cn2ccnc2)OCc2csc3c(Cl)cccc23)c(Cl)c1 (stereo not given)
inactive: activity, negative = cell killing [1, 9] 2.67% | activity, negative = cell killing [1, 10] -18.1%

O=[N+]([O-])c1cc(I)c(O)c(I)c1
active: Potency ([1]; tumour line D) 22.4 µM

C[C@]12CCC(=O)C[C@@H]1CC[C@@H]1[C@@H]2CC[C@]2(C)[C@@H](O)CC[C@@H]12
inactive: max response [3] 6.67% and 13%

CC(C)(C)c1cc(O)ccc1O
inactive: activity, negative = cell killing [1, 6] -24.6% | activity, negative = cell killing [1, 8] 3.11% | max response [3] 3.84% and -2.04% and 0.779%

CCC1(c2ccccc2)C(=O)NC(=O)N(C(=O)c2ccccc2)C1=O (stereo not given)
inactive: activity, negative = cell killing [1, 5] -17.6% | activity, negative = cell killing [1, 6] -13.8% | activity, negative = cell killing [1, 8] -23.5% | Potency [2]

C[C@H]1CC[C@@H]2[C@@H](C)[C@H]3[C@H](C[C@H]4[C@@H]5CC=C6CC(O[C@@H]7O[C@H](CO)[C@H](O)[C@H](O[C@@H]8O[C@H](CO)[C@@H](O)[C@H](O)[C@H]8O)[C@H]7O[C@H]7O[C@@H](C)[C@H](O)[C@@H](O)[C@H]7O)CC[C@]6(C)[C@H]5CC[C@]34C)N2C1 (stereo not given in full)
inactive: activity, negative = cell killing [1, 8] -1.25% | outcome [4]
active: Potency ([1]; tumour line B) 22.4 µM | Potency [2] 22.4 µM
